Assay [1] is described as follows: inhibitors of TNFa-induced NFkB p65 translocation, primary screen, imaging, HUVEC, MLSMR starter and 10KST1 sets (AID 438;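 active means inhibition above 20% together with a positive visual image hit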;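 further: compound added about 3h40 before a 20 min TNFalpha stimulation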;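 on inhibition: signal is the nuclear over cytoplasmic p65 intensity ratio per well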). The conditions noted are these: HUVEC TNFa-induced p65 nuclear translocation; cell count: measured here: nuclei count (cytotoxicity indicator), at 2.08 µM; inhibition: at 2 µM, stronger effect = higher value, 0% TNFa-plus-vehicle, 100% no-TNFa wells.
Assay [2] can be described thus: reduction of polyQ htt aggregates in cells – imaging, exon1htt(103Q)mCFP cells, high-content imaging, primary screen (AID 483;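 active means visual image review flags a hit and inhibition of aggregation exceeds 20%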;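 further: compound exposure lasted 3 days before fixation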;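 on nuclei count: percent of the per-plate median nuclei count of sample wells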). The conditions noted are these: exon1htt(103Q)mCFP cell line, aggregate imaging, at 2 µM; inhibition of aggregation: stronger effect = higher value; nuclei count: measured here: cell count, toxicity.
Assay [3] can be described thus: endothelial E-selectin expression blockers – imaging, HUVEC, immunofluorescence, MLSMR starter and 10KST1 sets, primary screen (AID 487).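 On inhibition: signal is fraction of cell area covered by stained E-selectin grains.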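 On nuclei count: 100% = median nuclei count of all wells on the same plate.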 The conditions noted are these: HUVEC TNFalpha-induced E-selectin immunofluorescence imaging, at 2 µM; inhibition: stronger effect = higher value; nuclei count: measured here: cell number, toxicity.
For assay [4], the target named is Voltage-gated potassium channel subunit beta-2 (Rattus norvegicus) (UniProt P62483). In words: inhibitors of rat Kvbeta2 reductase activity – biochemical, NADPH fluorescence, primary screen (AID 622;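 active means fluorescence slope higher than the sample average by over 3 SD, cut at about -0.22 in these data, passing the limit was not always enough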;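 further: slope of raw intensity against log time taken from 70 to 1610 s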). The conditions noted are these: recombinant KvBeta, 4-cyanobenzaldehyde reduction, at 10 µM, stronger effect = higher value.
Voltage-gated potassium channel subunit beta-2 (Rattus norvegicus), sequence (P62483 whole entry, looked up): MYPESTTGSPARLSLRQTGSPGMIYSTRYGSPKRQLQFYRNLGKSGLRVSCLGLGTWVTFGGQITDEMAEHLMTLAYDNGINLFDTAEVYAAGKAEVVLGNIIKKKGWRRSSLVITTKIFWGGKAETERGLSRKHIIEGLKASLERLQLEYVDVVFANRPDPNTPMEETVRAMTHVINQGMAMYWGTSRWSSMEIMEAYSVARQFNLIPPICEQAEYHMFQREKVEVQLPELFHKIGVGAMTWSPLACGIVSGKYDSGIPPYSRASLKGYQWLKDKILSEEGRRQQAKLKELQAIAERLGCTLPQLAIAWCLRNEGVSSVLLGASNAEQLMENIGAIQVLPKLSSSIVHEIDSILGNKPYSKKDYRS
The target is the same in assay [5]. The experiment in a line: enhancers of rat Kvbeta2 NADPH turnover – biochemical, NADPH fluorescence, primary screen (AID 623;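 active means NADPH fluorescence slope more negative than the mean of all samples by about 3 SD, 99.7% confidence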;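 further: fluorescence intensity change per second fitted from 20 to 320 s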). The conditions noted are these: Recombinant KvBeta, NADPH fluorescence decrease slope, 10 min; at 10 µM; stronger effect = lower value.
Assay [6] addresses Alpha-2C adrenergic receptor (Homo sapiens) (UniProt P18825). The experiment in a line: compounds altering alpha2C-coupled GIRK flux – cell-based, HEK293 alpha2C/GIRK1/2, thallium flux, primary screen (AID 624;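 active means fluorescence slope after compound addition differing from the mean of all screened samples at 99.7% confidence, in either direction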;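 further: slope of fluorescence ratio to pre-addition baseline per second over 15 to 24 s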). The conditions noted are these: thallium flux BTC fluorescence, at 10 µM, actives lie on both sides.
A short description of assay [7]: blockers of RIG-like receptor reporter activation – cell-based, Sendai virus stimulus, luciferase, 10K MLSCN set, TLR/RLR signaling modifier project, primary screen (AID 602276;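 active means inhibition at or above 50% at 10 µM; inactive means inhibition below 50%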;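 further: firefly luciferase from ISG56 promoter only with Renilla not read in this screen; 0% = Sendai virus plus DMSO and 100% = medium plus DMSO without virus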). The conditions noted are these: HEK293 RL24 IRF3 luciferase reporter, at 10 µM, stronger effect = higher value. Background: Reporter assays use an easily measured gene product as a stand-in for the process of interest.

Assay [8] in a line: TLR3 IRF3 reporter activation blockers – cell-based, poly I:C stimulus, luciferase, 10K MLSCN set, primary screen (AID 602277;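 active means inhibition of the reporter signal at or above 50%; inactive means inhibition below 50%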). The conditions noted are these: HEK293-TLR3 RL24 IRF3 luciferase reporter, at 10 µM, stronger effect = higher value.

Activity calls are given as the source filed them.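 How the source made its calls, unless noted: active means visually confirmed hit in the image check and inhibition above 20%; inconclusive means visually confirmed hit but inhibition not above 20%; inactive means no visual hit in the image check.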

Alpha-2C adrenergic receptor (Homo sapiens), sequence (P18825 whole entry, looked up): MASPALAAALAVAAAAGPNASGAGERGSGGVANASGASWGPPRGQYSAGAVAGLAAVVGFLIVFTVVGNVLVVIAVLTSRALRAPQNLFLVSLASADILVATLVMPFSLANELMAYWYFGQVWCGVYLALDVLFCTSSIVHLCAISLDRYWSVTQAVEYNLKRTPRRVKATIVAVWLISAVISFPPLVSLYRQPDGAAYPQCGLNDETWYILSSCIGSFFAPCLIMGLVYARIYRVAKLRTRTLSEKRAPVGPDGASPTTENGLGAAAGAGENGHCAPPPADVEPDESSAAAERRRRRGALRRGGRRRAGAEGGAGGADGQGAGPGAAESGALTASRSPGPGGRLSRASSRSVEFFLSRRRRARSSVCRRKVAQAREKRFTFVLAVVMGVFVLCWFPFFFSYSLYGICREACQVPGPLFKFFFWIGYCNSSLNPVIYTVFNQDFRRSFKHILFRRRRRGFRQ

In general, inhibition refers to the drop in the measured response relative to a control, in per cent. `CCCn1c(C)cc(C(=O)COc2ncnc3sccc23)c1C`: the cell count in assay [1] came to 312. The inhibition in assay [1] is 2.9% (inactive); in assay [3], -66.8% (inactive); in assay [7], -64% (inactive); in assay [8], -108% (inactive). The inhibition of aggregation in assay [2] was 11.2% (inactive). Also, the nuclei count is 65.8% in assay [2] and 115% in assay [3]. Further, the fluorescence slope in assay [4] was -0.556 (inactive). In addition, in assay [5], the NADPH fluorescence slope was 2.3e-05 (inactive). Also, the slope in assay [6] was 0.00512 (inactive).

Consider `Cc1cc(NC(=O)c2cccc(S(=O)(=O)N3CC(c4ccccc4)CC3=O)c2)no1` (centres undefined), for which the cell count in assay [1] was 873. Moreover, the inhibition in assay [1] is -1.2% (inactive); in assay [3], -44.9% (inactive); in assay [7], 8.54% (inactive); in assay [8], 25.9% (inactive). Moreover, the inhibition of aggregation in assay [2] is 2.3% (inactive). Moreover, the nuclei count in assay [2] was 107%; in assay [3], 121%. Besides, in assay [4], the fluorescence slope is -0.562 (inactive). For the same compound, the NADPH fluorescence slope in assay [5] was -5.1e-05 (inactive). Further, the slope in assay [6] is 0.00664 (inactive).

In the case of `CCC1C(=O)N=C(SCC(=O)Nc2cccc3ccccc23)NC1=O` (centres undefined), the cell count in assay [1] was 393. In addition, the inhibition is -4% (inactive) in assay [1], -41.3% (inactive) in assay [3], -15.6% (inactive) in assay [7] and 0.719% (inactive) in assay [8]. The inhibition of aggregation in assay [2] is 3.1% (inactive). The nuclei count worked out at 101% in assay [2] and 119% in assay [3]. Moreover, in assay [4], the fluorescence slope was -0.564 (inactive). Besides, in assay [5], the NADPH fluorescence slope was -4.5e-05 (inactive). Moreover, the slope in assay [6] was 0.00593 (inactive).

Regarding `COc1ccc(C2C(C(=O)c3sc(C)nc3C)=C(O)C(=O)N2CCN(C)C)cc1OC` (centres undefined), the cell count in assay [1] is 539. Moreover, the inhibition was 13.4% (inactive) in assay [1], 10.8% (inactive) in assay [3], -1.16% (inactive) in assay [7] and 4.66% (inactive) in assay [8]. The inhibition of aggregation in assay [2] was -5.5% (inactive). In addition, the results for the nuclei count in assay [2] and in assay [3] were 96.8% and 103%, respectively. The fluorescence slope in assay [4] is -0.6 (inactive). Besides, the NADPH fluorescence slope in assay [5] was -7.9e-05 (inactive). In addition, the slope in assay [6] is 0.0037 (inactive).

Regarding `CCc1ccc(N2CC(C(=O)OCC(=O)NC3CCS(=O)(=O)C3)CC2=O)cc1` (centres undefined), in assay [1], the cell count stood at 260. The inhibition in assay [1] was 21% (inactive); in assay [3], 6.8% (inactive); in assay [7], 0.238% (inactive); in assay [8], 7.99% (inactive). Moreover, the inhibition of aggregation in assay [2] was 12% (inactive). For the same compound, the nuclei count in assay [2] turned out to be 85.2%; in assay [3], 91.9%. Further, the fluorescence slope in assay [4] was -0.468 (inactive). In assay [5], the NADPH fluorescence slope was 7e-05 (inactive). Besides, the slope in assay [6] was 0.00704 (inactive).

Turning to `Cc1ccc(Cl)cc1N1CCN(C(=O)C2CCCN(S(=O)(=O)c3cnc[nH]3)C2)CC1` (centres undefined), the cell count in assay [1] was 563. Also, the inhibition in assay [1] was 10.1% (inactive); in assay [3], -74.4% (inactive); in assay [7] it was -6.79% (inactive); in assay [8] it was 3.89% (inactive). The inhibition of aggregation in assay [2] was -1.2% (inactive). For the same compound, the nuclei count in assay [2] came to 102%; in assay [3] it was 126%. In assay [4], the fluorescence slope is -0.532 (inactive). Also, in assay [5], the NADPH fluorescence slope was -2.9e-05 (inactive). Further, the slope in assay [6] is 0.00714 (inactive).

In the case of `COc1ccc(C(=O)NCCc2nnc(SCc3nc4ccccc4c(=O)[nH]3)n2C)cc1`, the cell count in assay [1] came out at 357. In addition, the inhibition is -6.6% (inactive) in assay [1], -85.5% (inactive) in assay [3], 18.2% (inactive) in assay [7] and 18.8% (inactive) in assay [8]. In addition, the inhibition of aggregation in assay [2] is -8.1% (inactive). In addition, the nuclei count in assay [2] came out at 101%; in assay [3], 112%. Besides, in assay [4], the fluorescence slope was -0.501 (inactive). Besides, the NADPH fluorescence slope in assay [5] was -3.6e-05 (inactive). The slope in assay [6] was 0.00496 (inactive).

Consider `O=C(Cn1cc2c(n1)CCCCC2)N1CCc2ccccc21`, for which the cell count in assay [1] amounted to 708. Also, the inhibition in assay [1] is -3.4% (inactive); in assay [3], -102% (inactive); in assay [7] it was 7.59% (inactive); in assay [8], 34.4% (inactive). Moreover, the inhibition of aggregation in assay [2] is 18.5% (inactive). The results for the nuclei count in assay [2] and in assay [3] were 103% and 109%, respectively. Further, in assay [4], the fluorescence slope was -0.52 (inactive). In assay [5], the NADPH fluorescence slope is -4.3e-05 (inactive). Also, the slope in assay [6] was 0.00739 (inactive).

As to `O=C(CCNS(=O)(=O)c1cccc2nsnc12)NCc1cccs1`, the cell count in assay [1] came out at 623. The inhibition is -21% (inactive) in assay [1], -34.5% (inactive) in assay [3], 17.1% (inactive) in assay [7] and 19% (inactive) in assay [8]. Besides, in assay [2], the inhibition of aggregation is -17.4% (inactive). Also, the nuclei count came out at 101% in assay [2] and 118% in assay [3]. The fluorescence slope in assay [4] was -0.508 (inactive). The NADPH fluorescence slope in assay [5] is -0.000109 (inactive). In addition, in assay [6], the slope was 0.00523 (inactive).

`Cc1ccccc1-n1c(=O)c2ccccc2n2nnnc12`: the cell count in assay [1] was determined as 789. Also, the inhibition is -6.4% (inactive) in assay [1], -23.1% (inactive) in assay [3], -17% (inactive) in assay [7] and -4.05% (inactive) in assay [8]. Besides, the inhibition of aggregation in assay [2] was -0.5% (inactive). The nuclei count stood at 125% in assay [2] and 103% in assay [3]. The fluorescence slope in assay [4] was -0.517 (inactive). Besides, the NADPH fluorescence slope in assay [5] was 2.5e-05 (inactive). Moreover, the slope in assay [6] is 0.00577 (inactive).

In the case of `CCCc1cc(=O)oc2c(C)c3occ(C)c3cc12`, in assay [1], the cell count came to 486. Further, the inhibition is 2.1% (inactive) in assay [1], -11.9% (inactive) in assay [3], 2.73% (inactive) in assay [7] and 6.19% (inactive) in assay [8]. Moreover, in assay [2], the inhibition of aggregation was -5.5% (inactive). Moreover, the figures for the nuclei count in assay [2] and in assay [3] were 99.6% and 109%, respectively. The fluorescence slope in assay [4] is -0.57 (inactive). For the same compound, in assay [5], the NADPH fluorescence slope is -4.7e-05 (inactive). Further, the slope in assay [6] was 0.00609 (inactive).

Take `COc1ccc(N2C(=O)CCC(C(=O)N3CCCCC3)C2c2ccc(OC)c(OC)c2)cc1` (centres undefined): the cell count in assay [1] was 164. The inhibition is -1.9% (inactive) in assay [1], -17.5% (inactive) in assay [3], 12.8% (inactive) in assay [7] and 21.7% (inactive) in assay [8]. The inhibition of aggregation in assay [2] was 21.6% (inactive). Moreover, the nuclei count in assay [2] is 96.5%; in assay [3], 97%. The fluorescence slope in assay [4] is -0.412 (inactive). The NADPH fluorescence slope in assay [5] was 5.3e-05 (inactive). In addition, the slope in assay [6] is 0.00625 (inactive).

As for `CCOC(=O)N1CCC(c2cc(=O)n3[nH]c(C)c(-c4ccc(F)cc4)c3n2)CC1`, the cell count in assay [1] stood at 743. Further, the inhibition is -13.4% (inactive) in assay [1], -82.2% (inactive) in assay [3], 11.5% (inactive) in assay [7] and 31% (inactive) in assay [8]. Also, in assay [2], the inhibition of aggregation was -25.8% (inactive). In addition, the nuclei count in assay [2] was 120%; in assay [3], 119%. Further, in assay [4], the fluorescence slope is -0.589 (inactive). In addition, in assay [5], the NADPH fluorescence slope was 1.5e-07 (inactive). Further, the slope in assay [6] was 0.00863 (inactive).

Turning to `COc1ccc(S(=O)(=O)N2CCN(c3ccc(C)cc3C)CC2)cc1OC`, the cell count in assay [1] stood at 772. Besides, the inhibition in assay [1] was -0.6% (inactive); in assay [3], -19.1% (inactive); in assay [7], 4.37% (inactive); in assay [8], 13.8% (inactive). The inhibition of aggregation in assay [2] was -17.1% (inactive). In addition, the nuclei count came to 114% in assay [2] and 123% in assay [3]. Further, the fluorescence slope in assay [4] was -0.544 (inactive). In addition, the NADPH fluorescence slope in assay [5] was -3.9e-05 (inactive). Moreover, the slope in assay [6] is 0.0076 (inactive).

The values are drawn from PubChem BioAssay.
